We go through 92 compounds from PubChem BioAssay AID1445 (SRMLSC, 2008).

SMILES strings stand for the structures. Screen size: about 220,000 compounds; about 910 (0.41%) were called active. Only a selection was taken, and actives are over-represented in it overall. Entries with a potency or affinity are not part of this list. Values without a mark were called inactive.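 How the source made its calls: active means primary inhibition above the hit cutoff, then over 50% inhibition at one or more dose response concentrations (cut at about 23% in these data, passing the limit was not always enough); inconclusive means conflicting primary data, or primary hits not chosen for dose response; inactive means low primary inhibition, or under 50% at every dose.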

The target in this assay is Aminopeptidase N (Plasmodium falciparum (isolate 3D7)) (UniProt O96935). Put plainly: P. falciparum M1AAP inhibitors, biochemical, fluorogenic H-Leu-NHMec substrate, 1536-well (AID 1445).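 Further: plate controls were DMSO full reaction for no effect and no enzyme background for full effect.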 The conditions noted are these: recombinant M1AAP, H-Leu-NHMec fluorogenic kinetic assay; at 30 µM, hits give high values unless noted.
Chain of Aminopeptidase N (Plasmodium falciparum (isolate 3D7)) (O96935 whole entry, looked up): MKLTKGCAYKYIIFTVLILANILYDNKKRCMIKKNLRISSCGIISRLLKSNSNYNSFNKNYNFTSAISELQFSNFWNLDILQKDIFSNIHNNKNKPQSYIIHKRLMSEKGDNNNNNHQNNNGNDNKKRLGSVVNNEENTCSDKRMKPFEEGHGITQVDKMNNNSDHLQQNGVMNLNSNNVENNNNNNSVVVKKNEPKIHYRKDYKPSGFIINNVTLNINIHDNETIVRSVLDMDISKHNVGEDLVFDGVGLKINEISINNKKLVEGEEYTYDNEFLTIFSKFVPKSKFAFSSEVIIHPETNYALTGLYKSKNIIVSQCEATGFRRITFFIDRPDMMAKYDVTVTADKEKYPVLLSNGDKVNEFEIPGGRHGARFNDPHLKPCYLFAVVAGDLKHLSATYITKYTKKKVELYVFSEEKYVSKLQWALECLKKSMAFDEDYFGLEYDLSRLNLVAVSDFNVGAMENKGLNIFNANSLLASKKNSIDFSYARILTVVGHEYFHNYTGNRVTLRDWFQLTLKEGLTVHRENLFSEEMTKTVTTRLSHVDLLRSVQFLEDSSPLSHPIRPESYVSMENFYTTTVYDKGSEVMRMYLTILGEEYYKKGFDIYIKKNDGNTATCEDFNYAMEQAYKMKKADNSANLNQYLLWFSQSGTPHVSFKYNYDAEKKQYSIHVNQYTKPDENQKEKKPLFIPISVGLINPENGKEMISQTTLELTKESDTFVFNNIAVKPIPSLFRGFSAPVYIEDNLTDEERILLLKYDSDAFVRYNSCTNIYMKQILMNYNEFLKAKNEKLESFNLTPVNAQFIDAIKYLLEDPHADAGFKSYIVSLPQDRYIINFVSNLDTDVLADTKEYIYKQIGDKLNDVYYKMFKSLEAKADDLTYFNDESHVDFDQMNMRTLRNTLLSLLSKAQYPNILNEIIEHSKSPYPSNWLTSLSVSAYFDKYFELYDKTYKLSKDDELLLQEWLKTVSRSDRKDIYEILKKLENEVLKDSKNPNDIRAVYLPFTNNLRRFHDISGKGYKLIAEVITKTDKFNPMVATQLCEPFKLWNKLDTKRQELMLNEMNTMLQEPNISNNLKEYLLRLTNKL
A word on the inhibition: it is the change of the read-out against control, counted positive when it falls. As to `COC(=O)CCC(=O)N1CCOCCOCCOCC1`, the inhibition was 3.89%.
The same measure for `Cc1ccccc1OCCCC(=O)Nc1ccccc1C(F)(F)F`: -2.79%; for `CCN(Cc1ccncc1)C(=O)CCc1nnc(CCc2ccccc2OC)o1`: -2.71%; for `COc1ccc2c(c1)OC13CCCCC1C2C(C(=O)c1ccccc1)C(=O)N3` (configuration not stated): -8.77%.
In the case of `COCCn1c(SCC(=O)NC(=O)NCc2ccccc2)nc2ccccc21`, the inhibition was -0.93%.
As for `O=C(N/N=C/c1cccc([N+](=O)[O-])c1)C1COc2ccccc2O1` (configuration not stated), the inhibition was -7.31%.
As to `Cc1cc(C)c(/C=C(\C#N)S(=O)(=O)c2ccccc2)[nH]1`, the inhibition was -6.03%.
Take `COCCN(CCOC)Cc1c(O)ccc2c3c(c(=O)oc12)CCC3`: the inhibition is 4.7%.
`Oc1ccc(N=Nc2n[nH]c(-c3ccc(Br)cc3)n2)cc1`: the inhibition was 14.1%.
For `O=C(CNC(=O)c1ccccc1Br)N/N=C/c1ccc(O)cc1`, the inhibition was -0.27%.
On to `O=C(N1CCOCC1)N1CCC(NC(=O)C23CC4CC(CC(C4)C2)C3)CC1`, for which the inhibition is -1.68%.
For the compound `COc1ccc(/C=C/C(=O)NC(=S)Nc2ccc(S(N)(=O)=O)cc2)cc1`, the inhibition is 9.42%.
Turning to `CCn1c(SCC(=O)N/N=C/c2cc(OC)c(O)c(OC)c2)nc2ccccc21`, the inhibition was 3.33%.
The same measure for `COCc1cc(C)nc(OCC(=O)N/N=C\c2cc(C)n(-c3cccc(C(F)(F)F)c3)c2C)c1C#N`: 6.82%; for `Cc1[nH]nc2c1C(c1ccc(-c3ccccc3C#N)o1)C(C#N)=C(N)O2` (configuration not stated): 23.4% (active); for `CCc1cc2c(-n3nc(C)cc3C)ncnc2s1`: 4.83%.
The same measure for `Cc1ccccc1C(=O)OCc1nnc(-c2ccc(Cl)cc2)o1`: 1.13%; for `CC1Nc2ccccc2C(=O)N1NS(=O)(=O)c1ccccc1` (configuration not stated): 1.49%; for `Cc1cccc(C)c1NC(=O)CN1C(=O)S/C(=C\c2cccn2-c2cccc(C(=O)O)c2)C1=O`: 8.9%.
As to `CCOc1ccc(NC(=O)CN(C)C(=O)C2CCCC2)cc1OCC`, the inhibition is 8.15%.
The same measure for `O=C(NNC(=O)C1CCN(S(=O)(=O)c2cccc(C(F)(F)F)c2)CC1)C1CC1`: -0.46%; for `COc1ccc(NC(=O)C2CCCN2C(=O)Nc2cccc(F)c2)cc1` (configuration not stated): 6.92%; for `Cc1cc(=O)oc2cc3c(cc12)OCCO3`: 9.01%.
As to `CCc1nnc(NS(=O)(=O)c2ccc(NC(=S)NC(=O)c3ccccc3)cc2)s1`, the inhibition is 13.4%.
For the compound `NC(=O)CSc1nnc(Cc2cccs2)n1C1CCCCC1`, the inhibition was 0.23%.
For `CCS(=O)(=O)N1CCC(C(=O)NCc2ccc(F)cc2)CC1`, the inhibition was 5.77%.
For `O=C(O)c1ccccc1Nc1ccc(OC(F)F)cc1`, the inhibition was 2.47%.
With `COc1ccc(N/C(C)=C2/C(=O)C(=O)N(CCO)C2c2ccc([N+](=O)[O-])cc2)cc1` (configuration not stated), the inhibition is 23.9% (active).
With `CCOc1ccc(/C=C2\SC(=S)N(C)C2=O)cc1OC`, the inhibition is 9.35%.
Take `COc1ccc(N2CCN(C(=O)CN3CCN(C(c4ccccc4)c4ccccc4)CC3)CC2)cc1`: the inhibition is 3.02%.
The same measure for `COc1ccccc1N1CCN(c2ncnc3nc[nH]c23)CC1`: 3.64%; for `O=C(O)Cc1c(-c2ccccc2)c2cc(Br)ccc2[nH]c1=O`: 22.3%; for `CC(=O)NC1CCN(CC(=O)Nc2cccc([N+](=O)[O-])c2)CC1`: 1.46%.
Turning to `Cc1ccc(CSc2ncccc2C(=O)O)cc1`, the inhibition was 1.82%.
In the case of `Nc1nonc1C(=O)N/N=C/c1ccc(-c2cccc(C(=O)O)c2)o1`, the inhibition was 16.9%.
Consider `NC(=O)Cn1c(=O)n(CCc2ccccc2)c(=O)c2c3c(sc21)CCCC3`, for which the inhibition is -0.91%.
As for `COc1cccc(-n2c(CN3CCN(Cc4ccccc4)CC3)nc3ccc([N+](=O)[O-])cc3c2=O)c1`, the inhibition is 4.64%.
Regarding `COc1ccc(N(CC(=O)Nc2ccccc2C(=O)NCc2ccco2)S(C)(=O)=O)cc1`, the inhibition was 3.79%.
Regarding `O=C(Nc1ccc(C(=O)NN2C(=O)c3ccccc3C2=O)cc1)c1ccccc1`, the inhibition is 8.25%.
The same measure for `COc1cc(/C=C2\SC(=S)N(NS(=O)(=O)c3ccccc3)C2=O)cc(OC)c1OC`: 20%; for `Nc1c(C(=O)N2CCCCC2)sc(=S)n1-c1ccccc1`: 0.35%; for `COC(=O)C1=NN(C(=O)c2cccc(Cl)c2)C(O)(C(C)(C)C)C1` (configuration not stated): 33.3%.
Take `CC12CCCCC1c1ccccc1C(=NCC(=O)O)N2` (configuration not stated): the inhibition was 2.45%.
Regarding `Cc1nc(Cl)sc1C(=O)Nc1ccccc1`, the inhibition is 2.8%.
As to `S=c1nc(-c2csc3c2CCCC3)[nH][nH]1`, the inhibition is -7.04%.
Regarding `C=CCn1c(CNc2ccc(C)cc2)nnc1SCC(=O)N/N=C/c1ccc(O)cc1`, the inhibition is 14.4%.
`CC1CCc2nc3ccc(S(=O)(=O)N4CCC(C(=O)N5CCCCC5)CC4)cc3c(C(=O)O)c2C1` (configuration not stated): the inhibition is 7.8%.
Turning to `COc1cc2c(cc1OC)-c1cc(Nc3ccccc3)nc(=O)n1CC2`, the inhibition was 11.4%.
The same measure for `FC(F)(F)c1ccc(Oc2ccccc2Cl)nc1`: 2.42%.
`COc1ccc(Cl)cc1NC(=O)CNc1ccccc1CN(C)C1CCCCC1`: the inhibition was 10.4%.
Turning to `O=C(CSc1nccn1-c1ccc(Cl)cc1)Nc1ccc2c(c1)OCO2`, the inhibition is 1.54%.
On to `COc1cc(OC)cc(-c2nnc(SCC(=O)N(Cc3ccccc3)C(C)(C)C)o2)c1`, for which the inhibition is 1.01%.
Take `CC(=O)Nc1ccc(OCC(O)Cn2c(CO)nc3ccccc32)cc1` (configuration not stated): the inhibition is 6.49%.
As to `O=S(=O)(Nc1ncccn1)c1ccc(NS(=O)(=O)c2cc(Cl)ccc2Cl)cc1`, the inhibition was 30.4%.
In the case of `O=C(COc1ncnc2ccccc12)N1CCN(S(=O)(=O)c2ccccc2)CC1`, the inhibition was 28.2% (active).
Regarding `O=S(=O)(NCC(c1cccnc1)N1CCN(c2ccc(F)cc2)CC1)c1cccs1` (configuration not stated), the inhibition was -1.2%.
For the compound `CCc1nnc(N/N=C/c2c(Cl)cccc2Cl)n1N`, the inhibition was 1.62%.
The same measure for `CC(=O)N1CCN(C(=O)COc2ccc(Br)cc2)CC1`: 1.6%; for `CC1(CC(=O)N/N=C/c2cc(Br)c(O)cc2O)OCCO1`: 31.5% (active); for `CCOc1ccc(NC(=NCc2ccc3c(c2)OCO3)SC2CC(=O)N(c3ccc(C(=O)O)cc3)C2=O)cc1` (configuration not stated): 1.35%.
Regarding `O=C(NC1CCCC1)C(c1ccccc1)N(C(=O)c1ccco1)C1CCCC1` (configuration not stated), the inhibition was 17.7%.
With `O=C(O)CCC(=O)N1N=C(c2ccccc2)CC1c1ccc2nccnc2c1` (configuration not stated), the inhibition is 12%.
On to `CC(C(=O)Nc1ccc(S(=O)(=O)N2CCCC2)cc1)N1CCN(C(=O)c2ccco2)CC1` (configuration not stated), for which the inhibition is 35.6% (active).
As to `CCOC(=O)c1ccc(Nc2nnc(C)c3ccccc23)cc1`, the inhibition is 6.41%.
Turning to `O=C(c1ccco1)N1CCN(C(c2ccccc2Cl)c2nnnn2Cc2cccs2)CC1` (configuration not stated), the inhibition was 1.56%.
As to `Cc1ccc(/C=[N+](/C)[O-])cc1`, the inhibition was 5.58%.
Consider `Cc1ccc(S(=O)(=O)c2nc(NCCCn3ccnc3)sc2Cl)cc1`, for which the inhibition is 1.08%.
Take `Cc1ccc(S(=O)(=O)Nc2cc(-c3ccc(Cl)cc3)nn2C)cc1`: the inhibition is 4.66%.
As to `O=c1c(-c2ccc3c(c2)OCCO3)coc2cc(O)cc(O)c12`, the inhibition is 13.2%.
With `Cc1ccc(N2C(=O)c3ccccc3C2=O)cc1Cl`, the inhibition is -2.81%.
As to `Cc1ccc(NC(=O)N2CCC(C(=O)NCc3ccc(F)cc3)CC2)cc1`, the inhibition was 10.1%.
For `CC(=O)Nc1ccc(NS(=O)(=O)c2cc([N+](=O)[O-])ccc2C)cc1`, the inhibition was 2.22%.
For `O=C(NCc1ccco1)c1ccc(Br)c(S(=O)(=O)N2CCCCC2)c1`, the inhibition is 3.95%.
On to `Cc1cc2cc(C(c3nnnn3Cc3ccco3)N3CCCCC3)c(=O)[nH]c2cc1C` (configuration not stated), for which the inhibition was 26.8% (active).
As for `Cc1ccc(NC2=C(Cl)C(=O)OC2OC(=O)c2ccco2)cc1C` (configuration not stated), the inhibition was 5.26%.
For the compound `O=C(c1cccnc1)N1CCN(c2ccccc2Cl)CC1`, the inhibition is -11.5%.
The same measure for `Cc1ccc(C)c2[nH]c(=O)c(CN(Cc3ccco3)S(=O)(=O)c3ccc4c(c3)OCCO4)cc12`: 11.6%; for `O=C(O)c1ccccc1-c1nc2ccccc2[nH]1`: 0.23%; for `CCOC(=O)C1(CCOc2ccccc2)CCN(Cc2cnc(C)[nH]2)CC1`: 6.06%.
In the case of `CCCc1c(O)nc(SCCN(CC)CC)n(C(=O)c2ccccc2)c1=O`, the inhibition is 6.49%.
The same measure for `CCn1c(NC(=O)c2cccs2)c(-c2cccs2)c(=O)c2ccccc21`: 27% (active).
With `CNC(=S)N/N=C/c1ccc(-c2ccc(Cl)c([N+](=O)[O-])c2)o1`, the inhibition is 3.04%.
The same measure for `CC(/C=C1\SC(=S)N(NC(=O)c2cccc(O)c2)C1=O)=C\c1ccccc1`: -3.91%; for `CC(C)CC(N=Cc1c(O)c2ccccc2oc1=O)C(=O)O` (configuration not stated): 16.5%.
Consider `CS(=O)(=O)N(CC(=O)NCc1ccccc1Cl)C1CCCCC1`, for which the inhibition is -3.91%.
`N=c1c(C(=O)NCc2ccco2)cc2c(=O)n3ccccc3nc2n1CCc1ccccc1`: the inhibition is 9.03%.
As for `COc1ccc(NC(=S)N(CCc2c(C)[nH]c3ccccc23)Cc2ccco2)cc1`, the inhibition is -1.5%.
On to `Cc1ccc(C)c(N2CCN(C(=O)c3ccc(CSc4nc5ccncc5[nH]4)cc3)CC2)c1`, for which the inhibition is -6.94%.
The same measure for `Cc1ccc(Cn2ccc(NC(=O)c3noc4c3CCc3ccccc3-4)n2)cc1`: 8.24%; for `Cc1cccn2c(=O)c3cc(C(=O)NCc4cccnc4)c(=N)n(C(C)C)c3nc12`: 0.19%.
The same measure for `Cc1[nH]n(-c2cccc(Cl)c2)c(=O)c1-c1ccccc1`: 13.4%; for `CC(c1ccccc1)N1C(=O)/C(=C/c2ccncc2)SC1=S` (configuration not stated): -2.44%.
